PLK1 PBD block: qHTS for Inhibitors of PLK1-PDB (polo-like kinase 1 - polo-box domain): Primary Screen; Plk1 PBD binding of FITC phosphopeptide, fluorescence polarization; Potency, µM, inactives show max response, negative = inhibition, usual class: inhibitors; 360,000 tested, 2.8% active; also: series mostly up to about 57 µM; % is scaled to controls: 0 for no effect and ±100 for the full control effect; nearly all actives have a fitted effect of over 65% in size
JMJD2A Tudor: qHTS Assay for Inhibitors of JMJD2A-Tudor Domain; Lysine-specific demethylase 4A (Homo sapiens), O75164; AlphaScreen JMJD2A-Tudor / H3K4me3 peptide binding; Potency, µM (top dose mostly 114 µM), without a hit: at the top dose activity change, negative = inhibition, usual class: inhibitors; 390,000 tested, 4.4% active; also: % is scaled to controls: 0 for no effect and ±100 for the full control effect; nearly all actives have a fitted effect of over 50% in size
Sfp PPTase inh: qHTS Assay for Inhibitors of Bacillus subtilis Sfp phosphopantetheinyl transferase (PPTase); 4'-phosphopantetheinyl transferase ffp (Bacillus subtilis), Q9F4F7; AID 1490, 2009; 310,000 tested, 3.5% active; Potency, µM, for inactives: largest response in the series, negative = inhibition, most hits filed as inhibitors; Biochemical Sfp PPTase activity, qHTS;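 also: the enzyme is Sfp with the accession as filed and its product quenches rhodamine fluorescence; 0% = enzyme reaction without inhibitor and -100% = no enzyme wells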
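Reaction rates are the 30-min fluorescence difference (ex 525, em 598 nm) in wells containing 15 nM Sfp, 5 uM rhodamine-CoA and 12.5 uM BHQ-2-YbbR at pH 7.6 with 10 mM MgCl2.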
HP1b binding inh: HTS for Inhibitors of HP1-beta Chromodomain Interactions with Methylated Histone Tails; 390,000 tested, 0.56% active; Chromobox protein homolog 1 (Homo sapiens), P83916; Potency, µM (highest dose often 114 µM), inactives show top-dose activity change, negative = inhibition, actives largely listed as inhibitors; AID 540317, 2011; AlphaScreen HP1-beta / biotin-H3K9me3 peptide binding; also: nearly all actives have a fitted effect of over 70% in size
Target sequence (P83916 whole entry, looked up): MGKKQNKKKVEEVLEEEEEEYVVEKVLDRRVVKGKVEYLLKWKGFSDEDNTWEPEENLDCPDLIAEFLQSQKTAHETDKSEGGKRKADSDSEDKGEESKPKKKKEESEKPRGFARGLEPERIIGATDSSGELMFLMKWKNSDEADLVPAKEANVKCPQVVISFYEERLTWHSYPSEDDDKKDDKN
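Compound inhibition of the preformed complex between 50 nM HP1-beta and 50 nM biotinylated H3K9me3 peptide was read by AlphaScreen. Buffer was PBS pH 7.4 with 0.01% Tween-20. Incubations ran 30 min at room temperature, with 10 ug/mL donor/acceptor beads.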
BAZ2B inh: qHTS Assay for Inhibitors of BAZ2B; Bromodomain adjacent to zinc finger domain protein 2B (Homo sapiens), Q9UIF8; AlphaScreen BAZ2B-H3K14Ac peptide displacement; Potency, µM (top dose mostly 114 µM), for inactives: top-dose activity change, negative = inhibition, usual class: inhibitors; 360,000 tested, 4.4% active; also: % is scaled to controls: 0 for no effect and ±100 for the full control effect; nearly all actives have a fitted effect of over 60% in size
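AlphaScreen displacement: compounds (up to 110uM) incubated 30 min at room temperature with a preformed 50 nM BAZ2B/50 nM biotinylated H3K14Ac peptide complex in PBS pH 7.4 with Tween-20. Donor and acceptor beads at 10 ug/mL final added, 20 min light-protected before reading.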
G9a inh: qHTS Assay for Inhibitors of Histone Lysine Methyltransferase G9a. G9a H3K9 monomethylation, AlphaScreen, 2 h. Potency, µM (series often up to 102 µM), without a hit: top-dose activity, negative = inhibition, usual class: inhibitors. 350,000 tested, 8.8% active. AID 504332, 2011; also: % is scaled to controls: 0 for no effect and ±100 for the full control effect; nearly all actives have a fitted effect of over 75% in size
Target sequence (Q96KQ7 913-1193 limits assumed): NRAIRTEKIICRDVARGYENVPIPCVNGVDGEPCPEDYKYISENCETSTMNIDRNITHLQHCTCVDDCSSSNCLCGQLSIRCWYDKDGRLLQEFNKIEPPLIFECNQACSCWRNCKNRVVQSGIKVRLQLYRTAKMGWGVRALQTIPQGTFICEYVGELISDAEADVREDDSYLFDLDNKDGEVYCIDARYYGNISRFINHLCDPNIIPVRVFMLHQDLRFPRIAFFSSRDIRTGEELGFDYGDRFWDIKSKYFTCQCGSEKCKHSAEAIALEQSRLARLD
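G9a (20 nM) was preincubated 15 min with compound, then reacted 2 h at room temperature with 500 nM biotin-H3K9 peptide and 20 µM SAM. Monomethyl-H3K9 detected by AlphaScreen using anti-H3K9me1 antibody.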
An asterisk follows results filed as active; u = inconclusive; x = no result given; [ ] = dose if it differs, or a comment. In the library only some 12% were active in any assay of this set; here they are far more common. Calls follow the shape of the dose curve; as a rule, active = well fitted curve in the direction sought with a large enough effect; inconclusive = small, poorly fitted or top-dose-only effect, or another doubt; inactive = no such curve, though single readings can be large; an effect the other way counts as inactive or inconclusive. Potency is read from the fitted curve at half-maximal effect.

SMILES	PLK1 PBD block	JMJD2A Tudor	Sfp PPTase inh	HP1b binding inh	BAZ2B inh	G9a inh
Cc1cc(NC(=O)/C=C/c2ccco2)ccc1NC(=O)c1ccccc1	-5.8%	-10.5%	12.6µM*	27.6%	-27.7%	u
COc1ccc(N2CCN(CCCNC(=O)C(=O)c3c(C)n(C)c4ccccc34)CC2)cc1	-8.4%	u	7.4%	26.2%	35.5µM*	39.8µM*
O=C(c1ccc(=O)oc1)N1CCOCC1	-29.0%	44.7µM*	6.3%	22.4µM*	50.1µM*	22.4µM*
CCN(CC(=O)Nc1ccccc1OC)C(=O)c1ccc(N(C)S(=O)(=O)c2ccc(C)cc2)cc1	0.3%	-6.2%	x	21.0%	-1.5%	-33.8%
C#CCOCCOCCOCCNc1nc(N2CCOCC2)nc(N2CCN(C(=O)[C@H](CCC(=O)O)n3cc([C@@H](N)CCCCN)nn3)CC2)n1	-4.3%	-19.3%	x	37.4%	x	x
O=C(CN1C(=O)/C(=C/c2ccccc2)SC1=S)N1CCN(CCc2ccccn2)CC1	-13.8%	u	-10.1%	-12.3%	-13.8%	x
Cc1noc(NS(=O)(=O)c2ccc(N/C=C\C(=O)c3cccc4ccccc34)cc2)c1C	23.8µM*	u	79.4µM*	u	50.1µM*	u
O=C(c1ccc(S(=O)(=O)N2CCCC2)cc1)N1CCN(c2cccc(Cl)c2)CC1	-0.3%	-11.7%	-0.2%	22.2%	1.1%	-14.3%
COc1ccc([C@@H]2C=C(C(=O)O)O[C@H](OCCCCO)C2)cc1	-4.3%	u	27.3%	34.3%	79.4µM*	-10.5%[12.7 µM]
COc1ccccc1/C=C(/C(=O)OCC(=O)Nc1ccc(N(C)C)cc1)c1ccccc1	-18.6%	u	-4.7%	u	10µM*	10µM*
O=C(NCC1CC1)Nc1ccc(Cl)cc1	-8.4%	-3.0%	7.1%	25.8%	1.5%	13.7%
CCc1ccccc1NC(=O)CCCn1c(=O)c2cccn2c2ccccc21	x	u	x	8.5%	u	u
COCCNc1ccnc(-c2ccccc2C(F)(F)F)n1	x	x	-2.8%	x	x	-3.5%[0.501 µM]
C/C(=N/NS(=O)(=O)c1ccccc1)c1c[nH]c2ccccc12	-13.2%	-17.2%	-9.3%	43.1%	-25.9%	22.4µM*
COCC(=O)Nc1nc2n(n1)C(c1ccccc1)CC(c1ccc(OC)cc1)N2 (stereo not given)	-26.7%	56.2µM*	-7.1%	32.2%	u	u
CCC(O)(c1ccccc1)C(CN1CCOCC1)c1ccccc1 (stereo not given)	-8.6%	-18.5%	8.5%	20.4%	-8.2%	-2.3%
CSCCC(C(=O)O)N1C(=O)c2ccc(C(=O)O)cc2C1=O (stereo not given)	-6.7%	79.4µM*	-9.4%	21.3%	-9.7%	25.1µM*
Cn1c(=O)c2c(nc(N3CCCCCC3)n2CC(O)COc2ccccc2)n(C)c1=O (stereo not given)	2.99µM*	u	-14.4%	u	-4.4%	10.1%[0.0925 µM]
CC1=NOC2(C1)N(C)c1ccccc1C2(C)C (stereo not given)	-7.3%	-16.7%	-10.7%	19.0%	17.8%	-9.6%[59 µM]
CCOC(=O)C1CCN(CCCSc2ccc(Cl)cc2)CC1	-8.9%	-10.8%	11.4%	17.5%	-2.8%	x
N#CCC(=O)N1CC2(CC(c3cccc(NC(=O)COc4ccc(Cl)cc4)c3)=NO2)C[C@@H]1C(N)=O (stereo not given in full)	4.3%	-9.1%	5.6%	22.7%	-9.8%	-0.9%[59 µM]
COC(=O)c1ccccc1NC(=O)COC(=O)c1ccco1	-9.4%	u	-4.8%	6.5%	50.1µM*	8.7%
Cn1c2ccccc2c(=O)c2cc(NCCCN3CCOCC3)ccc21	-5.9%	-13.4%	x	17.6%	x	x
Clc1ccccc1-c1nn2c(Cn3cnc4ccccc43)nnc2s1	23.8µM*	-17.8%	44.7µM*	u	-8.1%	2.82µM*
COc1ccc2[nH]c3c(c2c1)CCN1C(=O)C(CC(=O)NCc2cccc(C(F)(F)F)c2)C[C@H](C(=O)N2CCCCC2)[C@@]31CCc1ccccc1 (stereo not given in full)	-17.2%	-34.2%	x	-5.9%	x	x
SMILES	PLK1 PBD block	JMJD2A Tudor	Sfp PPTase inh	HP1b binding inh	BAZ2B inh	G9a inh
C/C(=N\NC(N)=S)C1=CCC2C3CC[C@H]4CC(O)CC[C@]4(C)C3CC[C@]12C (stereo not given in full)	16.8µM*	-18.5%	39.8µM*	u	-1.3%	8.91µM*
CC(=O)Nc1ccc(S(=O)(=O)N2CCc3nc(COc4ccccc4)c4c(c3C2)CO[C@@H](C)C4)cc1	x	x	22.7%	x	x	x
CCOc1cc(CNC(=O)C2COc3ccccc3C2)cc(OCC)c1OCC (stereo not given)	x	-9.9%	x	21.4%[57 µM]	-0.6%	0.2%[59 µM]
COc1ccc(N2CCN(C(=O)COC(=O)CCc3ccccc3OC)CC2)cc1	2.1%	-24.5%	x	-9.4%	-31.8%	11.2µM*
COC(=O)N[C@@H](CCc1ccccc1)/C(C(=O)OC)=C(\C)NCc1ccccc1	x	x	-13.2%	x	x	x
O=C(Nc1nnc(S(=O)(=O)N2CCOCC2)s1)c1ccccc1	-22.3%	-24.6%	-12.5%	35.6%	-12.7%	x
Cc1cc(C)cc(OCC(=O)Nc2ccc(N3CCCCC3)cc2)c1	-7.6%	-29.7%	x	u	-34.2%	-5.2%[2.33 µM]
CC(=O)c1sc(NC(=O)C2CC(=O)N(Cc3ccccc3)C2)nc1-c1ccccc1 (stereo not given)	-12.5%	-33.1%	x	-7.6%	-6.2%	56.2µM*
C=CCOc1cccc(C2/C(=C(/O)c3ccc(C)cc3)C(=O)C(=O)N2CCN2CCOCC2)c1 (stereo not given)	-7.6%	1.3%	0.5%	53.1%	-7.8%	u
O=C(CSc1cn[nH]n1)Nc1ccccc1C(F)(F)F	-19.1%	7.4%	-18.3%	38.9%	-0.5%	25.1µM*
Cc1cc(C)nc(NS(=O)(=O)c2ccc(CC(C)C)cc2)c1	3.7%	4.6%	-8.2%	22.0%	-24.5%	16.2%
CSCCC1(C(=O)O)NC(c2ccccc2O)C2C(=O)N(C(C)C)C(=O)C21 (stereo not given)	u	u	79.4µM*	18.3%	u	-7.4%

Screening data deposited in PubChem by National Center for Advancing Translational Sciences (NCATS).
